According to PubChem BioAssay AID588689 (Southern Research Specialized Biocontainment Screening …, 2011):
Screen size: about 340,000 compounds; about 1,000 (0.29%) were called active. Rule as the data show it: inconclusive = inhibition above about 29% without an active follow-up result; inactive = below that. The list is a sample of the results. Results with a measured potency or affinity are listed apart.

Target: Genome polyprotein (Dengue virus type 2 (strain 16681-PDK53)) (UniProt P29991)
Assay: flavivirus cap methylation enzyme inhibition – biochemical, confirmation dose response, primary screen (AID 588689)
Settings: Dengue-2 NS5 methyltransferase capping enzyme assay, at 25 µM, stronger effect = higher value
[1] = measured here: pilot screen replicate inhibition

Genome polyprotein (Dengue virus type 2 (strain 16681-PDK53)), sequence (P29991 whole entry, looked up): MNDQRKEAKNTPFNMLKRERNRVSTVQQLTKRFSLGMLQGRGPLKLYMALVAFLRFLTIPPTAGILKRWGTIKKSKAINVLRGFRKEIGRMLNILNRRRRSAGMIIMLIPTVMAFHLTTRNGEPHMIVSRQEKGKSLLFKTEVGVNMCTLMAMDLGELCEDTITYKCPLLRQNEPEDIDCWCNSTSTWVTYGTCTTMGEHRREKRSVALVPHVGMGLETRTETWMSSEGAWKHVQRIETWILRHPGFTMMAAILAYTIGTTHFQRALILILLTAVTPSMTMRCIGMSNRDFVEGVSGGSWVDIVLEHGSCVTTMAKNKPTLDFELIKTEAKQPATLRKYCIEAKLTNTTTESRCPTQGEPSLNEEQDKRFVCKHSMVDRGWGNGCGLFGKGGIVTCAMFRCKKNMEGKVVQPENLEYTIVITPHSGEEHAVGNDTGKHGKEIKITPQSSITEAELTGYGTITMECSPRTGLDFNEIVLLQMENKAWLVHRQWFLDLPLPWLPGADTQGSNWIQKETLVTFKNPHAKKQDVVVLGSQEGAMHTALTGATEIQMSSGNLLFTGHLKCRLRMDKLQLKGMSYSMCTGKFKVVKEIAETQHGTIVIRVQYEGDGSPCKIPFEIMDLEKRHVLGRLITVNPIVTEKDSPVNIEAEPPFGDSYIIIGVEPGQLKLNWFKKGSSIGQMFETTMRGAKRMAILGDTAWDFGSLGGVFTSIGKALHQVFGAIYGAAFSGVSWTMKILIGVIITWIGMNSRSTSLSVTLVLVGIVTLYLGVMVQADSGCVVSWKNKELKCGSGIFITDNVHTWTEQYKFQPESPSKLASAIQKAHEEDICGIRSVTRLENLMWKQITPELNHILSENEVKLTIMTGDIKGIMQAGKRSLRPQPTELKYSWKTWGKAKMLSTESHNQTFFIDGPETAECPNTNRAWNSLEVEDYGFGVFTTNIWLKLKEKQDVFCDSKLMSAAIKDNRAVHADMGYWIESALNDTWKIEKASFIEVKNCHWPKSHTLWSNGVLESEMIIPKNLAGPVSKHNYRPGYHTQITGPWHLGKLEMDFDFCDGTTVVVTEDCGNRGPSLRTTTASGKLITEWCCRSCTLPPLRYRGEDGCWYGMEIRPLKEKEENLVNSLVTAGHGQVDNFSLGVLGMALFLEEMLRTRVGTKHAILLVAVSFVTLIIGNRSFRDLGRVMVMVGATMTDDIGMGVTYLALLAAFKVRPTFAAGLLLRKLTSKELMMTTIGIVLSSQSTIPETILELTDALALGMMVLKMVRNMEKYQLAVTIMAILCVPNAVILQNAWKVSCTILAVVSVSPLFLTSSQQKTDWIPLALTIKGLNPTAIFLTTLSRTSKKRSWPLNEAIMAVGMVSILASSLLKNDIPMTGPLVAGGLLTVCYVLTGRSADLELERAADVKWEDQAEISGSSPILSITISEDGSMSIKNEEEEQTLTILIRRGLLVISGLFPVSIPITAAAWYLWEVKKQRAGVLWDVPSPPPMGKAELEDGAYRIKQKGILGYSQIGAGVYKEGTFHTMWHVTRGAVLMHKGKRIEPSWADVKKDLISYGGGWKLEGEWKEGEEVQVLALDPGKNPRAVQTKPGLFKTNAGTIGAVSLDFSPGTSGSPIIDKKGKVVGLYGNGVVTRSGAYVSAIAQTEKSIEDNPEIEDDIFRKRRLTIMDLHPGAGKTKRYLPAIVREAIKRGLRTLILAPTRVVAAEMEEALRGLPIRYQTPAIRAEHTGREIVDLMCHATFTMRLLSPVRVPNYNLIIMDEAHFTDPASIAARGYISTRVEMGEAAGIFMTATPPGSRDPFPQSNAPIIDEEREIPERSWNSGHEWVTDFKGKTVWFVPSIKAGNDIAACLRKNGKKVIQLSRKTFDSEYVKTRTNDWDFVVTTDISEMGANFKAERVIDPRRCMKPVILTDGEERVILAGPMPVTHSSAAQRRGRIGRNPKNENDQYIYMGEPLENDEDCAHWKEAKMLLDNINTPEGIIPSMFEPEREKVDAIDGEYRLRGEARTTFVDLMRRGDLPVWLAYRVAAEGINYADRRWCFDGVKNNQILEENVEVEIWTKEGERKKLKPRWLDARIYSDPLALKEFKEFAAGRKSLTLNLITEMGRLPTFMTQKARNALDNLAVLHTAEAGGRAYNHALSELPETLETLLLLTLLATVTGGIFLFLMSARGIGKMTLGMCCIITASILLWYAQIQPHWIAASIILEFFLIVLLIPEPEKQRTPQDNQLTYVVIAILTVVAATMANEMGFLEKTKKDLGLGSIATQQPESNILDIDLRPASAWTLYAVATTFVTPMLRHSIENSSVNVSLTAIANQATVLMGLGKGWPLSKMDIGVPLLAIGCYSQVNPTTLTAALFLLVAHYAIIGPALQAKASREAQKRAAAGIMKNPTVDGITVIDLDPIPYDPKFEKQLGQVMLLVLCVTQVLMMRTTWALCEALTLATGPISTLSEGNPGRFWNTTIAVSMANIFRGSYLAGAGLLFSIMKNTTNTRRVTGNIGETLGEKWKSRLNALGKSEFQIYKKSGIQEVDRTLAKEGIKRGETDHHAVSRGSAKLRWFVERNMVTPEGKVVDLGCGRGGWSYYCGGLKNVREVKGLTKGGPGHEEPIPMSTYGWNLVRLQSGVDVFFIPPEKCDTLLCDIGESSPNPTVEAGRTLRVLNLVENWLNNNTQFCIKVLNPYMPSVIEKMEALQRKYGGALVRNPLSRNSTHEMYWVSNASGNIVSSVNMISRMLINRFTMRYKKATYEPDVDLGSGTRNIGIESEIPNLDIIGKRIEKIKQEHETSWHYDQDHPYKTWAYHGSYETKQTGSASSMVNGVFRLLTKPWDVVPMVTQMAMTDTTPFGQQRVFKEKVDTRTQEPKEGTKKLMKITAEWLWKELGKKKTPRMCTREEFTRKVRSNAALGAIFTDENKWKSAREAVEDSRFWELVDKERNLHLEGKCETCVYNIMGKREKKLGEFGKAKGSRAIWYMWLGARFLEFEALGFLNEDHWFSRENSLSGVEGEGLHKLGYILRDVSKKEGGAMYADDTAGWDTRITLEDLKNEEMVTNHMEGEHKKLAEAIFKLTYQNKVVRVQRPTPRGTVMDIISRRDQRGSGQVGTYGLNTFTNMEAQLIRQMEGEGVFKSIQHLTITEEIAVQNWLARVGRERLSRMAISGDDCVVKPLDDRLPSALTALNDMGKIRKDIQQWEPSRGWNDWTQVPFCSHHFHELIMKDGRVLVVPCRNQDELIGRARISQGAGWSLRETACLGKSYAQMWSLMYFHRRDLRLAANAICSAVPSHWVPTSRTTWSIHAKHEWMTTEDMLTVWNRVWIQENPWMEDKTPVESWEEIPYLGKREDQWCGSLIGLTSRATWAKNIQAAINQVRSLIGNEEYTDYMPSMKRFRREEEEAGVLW

Structure (SMILES) | inhibition | inhibition [1] [%]
CN1CCc2c(sc(NC(=O)c3ccc([N+](=O)[O-])o3)c2C(N)=O)C1 | 6.69% (inactive) | 
CC(C)N1CCc2c(sc(NC(=O)c3ccc([N+](=O)[O-])o3)c2C(N)=O)C1 | -6.69% (inactive) | 
COc1ccc(C(CNC(=O)c2ccc(-c3ccccc3Cl)o2)N2CCCC2)cc1 (configuration not stated) | 1.14% (inactive) | 
NS(=O)(=O)c1ccc(CCNC(=O)Nc2ccc(Cl)c(Cl)c2)cc1 | -1.37% (inactive) | 
CCc1c(C(=O)N2CCOCC2)csc1C | -2.41% (inactive) | 
O=C(c1ccccc1)c1cn[nH]c1-c1ccccc1O | -2.78% (inactive) | 
COc1ccc(C(=O)OCc2csc(C)n2)c(O)c1 | -2.19% (inactive) | 
Cc1nc(COC(=O)c2ccc(CO)cc2)cs1 | -2.35% (inactive) | 
CCCCc1c(C(=O)O)cc(OC)cc1C(=O)O | 5.73% (inactive) | 
CCCCCc1cc(OC)cc2c1C(=O)OC(C)(C)O2 | 1.32% (inactive) | -1.23
COc1ccc(OC)c(C(=O)CCCCC(=O)c2cc(OC)ccc2OC)c1 | 2.88% (inactive) | 
COc1ccc(OC)c(C(=O)CCCC(=O)c2cc(OC)ccc2OC)c1 | 5.23% (inactive) | 
Cc1nc2c([nH]1)C1(CCN(Cc3ccccc3)CC1)C(C#N)=C(N)O2 | 12.1% (inactive) | 
O=C(c1ccncc1)N(Cc1cc2ccccc2[nH]c1=O)C1CCCCC1 | -1.6% (inactive) | 
Cc1ccc(NS(=O)(=O)c2ccccc2)c(NS(=O)(=O)c2ccccc2)c1 | 13.2% (inactive) | 
COc1ccc(S(=O)(=O)NC2CC3CCC2C3)cc1 (configuration not stated) | -4.66% (inactive) | 
COc1cccc(-c2coc3c(C)c4oc(=O)c(CC(=O)O)c(C)c4cc23)c1 | 1.96% (inactive) | 
COc1ccc(-c2coc3c(C)c4oc(=O)c(CCC(=O)O)c(C)c4cc23)cc1 | 11.8% (inactive) | 
Cc1c(CCC(=O)O)c(=O)oc2cc3occ(-c4ccc(Br)cc4)c3cc12 | 17.7% (inactive) | 
Cc1c(CC(=O)O)c(=O)oc2c(C)c3occ(-c4ccc(Br)cc4)c3cc12 | 26.1% (inactive) | 
COc1cccc(-c2coc3cc4oc(=O)c(CCC(=O)O)c(C)c4cc23)c1 | 9.7% (inactive) | 
Cc1c(CC(=O)O)c(=O)oc2c(C)c(OCc3ccc(F)cc3Cl)ccc12 | 1.96% (inactive) | 
COc1ccccc1COc1ccc2c(C)c(CCC(=O)O)c(=O)oc2c1C | 7.18% (inactive) | 

Structure (SMILES) | inhibition | inhibition [1] [%]
Cc1c(CCC(=O)O)c(=O)oc2cc3occ(-c4ccc(Cl)cc4)c3cc12 | 18.3% (inactive) | 
CCC[C@@H](CN1CCC[C@H]1CN1C(N)=NC[C@@H]1Cc1ccccc1)N1C[C@@H]([C@H](C)CC)N(CCc2ccc(Cl)c(Cl)c2)C1=N | -10.2% (inactive) | 
COc1ccc(-n2c(=O)cc(N3CC(C)OC(C)C3)[nH]c2=O)cc1 (configuration not stated) | -3.21% (inactive) | 
N#Cc1ccc(OCc2nnc3n2CCCCC3)cc1 | -1.53% (inactive) | 
CCOCCn1c(CN2CCN(C(c3ccccc3)c3ccccc3)CC2)nc2c1c(=O)n(C)c(=O)n2C | -5.88% (inactive) | 
COc1ccc(NC(=O)Nc2ccc3c(c2)CCC3)cc1 | 1.61% (inactive) | 
CCCC(=O)OCCNc1cc(Sc2nc3ccccc3[nH]2)c2nonc2c1[N+](=O)[O-] | 20.4% (inactive) | 
CCC(=O)OCCNc1cc(Sc2nc3ccccc3[nH]2)c2nonc2c1[N+](=O)[O-] | 29.8% (inactive) | 
Cc1ccc(Sc2cc(NCCCO)c([N+](=O)[O-])c3nonc23)cc1 | 16.2% (inactive) | 
Cc1nnc(Sc2cc(NCCCO)c([N+](=O)[O-])c3nonc23)s1 | 18.5% (inactive) | 
CN(CCO)c1cc(Sc2nc3ccccc3s2)c2nonc2c1[N+](=O)[O-] | 48.2% (inactive) | 
Cc1nnc(Sc2cc(NCCO)c([N+](=O)[O-])c3nonc23)s1 | 1.46% (inactive) | 
C[C@@H]1CC=C[C@@H]2[C@H]1C(=O)N(Cc1ccccc1)[C@H]2c1cccc(C#Cc2ccccc2)c1 | -4.3% (inactive) | -5.45
CC(C)=CCC(C)(C)C1OCCN1C(=O)c1ccccc1 (configuration not stated) | -7.18% (inactive) | 
Cc1cc(Br)ccc1NC(=O)CN(C)C(=O)C1CCN(C(=O)c2ccc(Cl)cc2)CC1 | -3.75% (inactive) | 
O=C1OC(c2ccccc2)c2ccc3ccccc3c21 (configuration not stated) | -10.9% (inactive) | 
CCOc1ccc2c(C)c(Cl)c(=O)oc2c1 | -0.69% (inactive) | 
OCCN1CCN(c2cc(-c3ccccc3)c3ccccc3n2)CC1 | -4.36% (inactive) | 
Cc1ccc(NC(=O)COC(=O)c2c(C)nn(-c3ccccc3)c2C)cc1 | 7.29% (inactive) | 
CC(=O)NN1C(=O)/C(=C\c2ccccc2)SC1=S | -3.17% (inactive) | 
C=CCOc1ccc(/C=C2\SC(=S)N(N3CCOCC3)C2=O)cc1 | -7.66% (inactive) | 
Cc1ccc(/C=C2\SC(=S)N(CCC(=O)NNS(=O)(=O)c3ccc(C)cc3)C2=O)cc1 | -5.09% (inactive) | 
COc1cccc(-n2nnnc2SCC(=O)NCc2ccco2)c1 | -6.77% (inactive) | 

Structure (SMILES) | inhibition | inhibition [1] [%]
O=C(NCCc1c[nH]c2ccccc12)c1ccco1 | -0.82% (inactive) | 
O=C(CNC(=O)C(c1ccccc1)c1ccccc1)N/N=C\c1ccc(C(=O)O)cc1 | 0% (inactive) | 
Cc1ccc(S(=O)(=O)N2CCN(S(=O)(=O)N3CCOCC3)CC2)cc1C | 2.05% (inactive) | 
O=C(CCN1CCN(c2ccccc2)CC1)N/N=C/c1ccccc1O | -10.4% (inactive) | 
COc1ccc(/C=N/NC(=O)c2cc(C)n(-c3ccccc3)c2C)cc1OC | -10.9% (inactive) | 
O=C(CCc1ccc(S(=O)(=O)N2CCOCC2)cc1)N/N=C/c1cccc(O)c1 | -1.28% (inactive) | 
CCn1c(C)nc2cc(C(=O)N/N=C/c3cccc(OC)c3O)ccc21 | -3.68% (inactive) | 
Cc1cc(/C=N/NC(=O)c2ccccc2F)c(C)n1-c1ccccc1 | -8.18% (inactive) | 
COc1ccc(/C=N/NC(=O)CCN2CCN(c3ccccc3)CC2)c(OC)c1OC | -0.66% (inactive) | 
CCn1c(C)nc2cc(C(=O)N/N=C/c3cccc(O)c3O)ccc21 | -0.82% (inactive) | 
O=C(CCc1ccc(S(=O)(=O)N2CCOCC2)cc1)N/N=C/c1ccc(F)cc1F | -6.07% (inactive) | 
CCOC(=O)CN1C(=O)N[C@@H](c2cccs2)C(C(=O)OC)=C1C | -0.8% (inactive) | 
Cn1ccnc1C(=O)c1cc(SCC(=O)NC2CC2)nc2ccccc12 | 0.73% (inactive) | 
O=C(NCc1nnnn1-c1ccc(F)cc1)c1cc2ccccc2o1 | 9.89% (inactive) | 
CCCCCCCCN1[C@@H](CC(=O)OCC)c2cc(C(F)(F)F)ccc2S1(=O)=O | -6.14% (inactive) | 
CC(C)COc1cccc(C(=O)N(C)CC(=O)Nc2cccc3ccccc23)c1 | -6.94% (inactive) | 
Cc1cccc(CC(=O)Nc2ccon2)c1 | -7.18% (inactive) | 1.51
NS(=O)(=O)c1ccc(N/N=C/c2ccc(O)cc2O)c([N+](=O)[O-])c1 | 27.2% (inactive) | 
COc1cc(/C=N/Nc2ccc([N+](=O)[O-])cc2S(=O)(=O)N2CCOCC2)cc(OC)c1OC | -2.58% (inactive) | 
NS(=O)(=O)c1ccc(N/N=C/c2ccccc2C(=O)O)c([N+](=O)[O-])c1 | 4.52% (inactive) | 
O=[N+]([O-])c1ccc(N/N=C/c2cccc(O)c2O)c(S(=O)(=O)N2CCOCC2)c1 | 6.18% (inactive) | 
Cc1c(OCC(=O)N2CCC(C(N)=O)CC2)ccc2c3c(c(=O)oc12)CCCC3 | -4.35% (inactive) | 
CCOCCCNC(=O)CCc1nnc2n(CCC(C)C)c(=O)c3ccccc3n12 | -4.57% (inactive) | 

Structure (SMILES) | inhibition | inhibition [1] [%]
CCOc1cc(NC(=S)NCCCN2CCOCC2)c(OCC)cc1NC(=O)C1CCCCC1 | -10.9% (inactive) | 
O=C(O)CCCc1ccc2c(c1)CCc1ccccc1-2 | -0.8% (inactive) | 
CC(=O)Nc1ccc2c(c1)CCc1ccccc1-2 | -9.7% (inactive) | 
CCN(CC(=O)NCc1cccs1)S(=O)(=O)c1ccccc1Cl | 0% (inactive) | 
O=C(NCc1ccncc1)C(=O)NCC1OCCN1S(=O)(=O)c1ccc(F)cc1 (configuration not stated) | -3.87% (inactive) | 
CCC(COC(C)=O)Nc1nc2c([nH]1)c(=O)n(C)c(=O)n2C (configuration not stated) | 9.2% (inactive) | 
COC(=O)C1=C(C(=O)OC)C(c2cc([N+](=O)[O-])ccc2O)c2sc(=O)[nH]c2S1 (configuration not stated) | -1.58% (inactive) | 
COC(=O)C1=C(C(=O)OC)C(c2ccc(OC)c(OC)c2)c2sc(=O)[nH]c2S1 (configuration not stated) | 18% (inactive) | 
COC(=O)c1cc(OC)nc2ccc(Br)cc12 | 4.64% (inactive) | 
COC(=O)c1sc2ccccc2c1N | -9.74% (inactive) | 
Cc1ccnc(NC(=O)C2CCCN(c3ncnc4c3nc3n4CCCCC3)C2)c1 (configuration not stated) | 0.45% (inactive) | 
CCOc1cc(/C=N/N=C2/NC(=O)C(CC(=O)O)S2)ccc1OCc1ccc(Cl)cc1Cl (configuration not stated) | 25.1% (inactive) | 
COc1cc(/C=N/NC(=O)CC2(C)OCCCO2)ccc1OCc1ccc(Cl)cc1Cl | -4.47% (inactive) | 
COc1ccc(/C=N/N=C2/NC(=O)C(CC(=O)O)S2)cc1OCc1ccc(Cl)cc1 (configuration not stated) | 13.3% (inactive) | 
COc1cc(/C=N/N=C2/NC(=O)C(CC(=O)O)S2)ccc1OCc1ccc(Cl)cc1 (configuration not stated) | 16.7% (inactive) | 
COc1ccc(/C=N/N=C2/NC(=O)C(CC(=O)O)S2)cc1OCc1ccccc1Cl (configuration not stated) | 17.8% (inactive) | 
CCOc1cc(/C=N/NC(=O)CSc2nnc(C)s2)ccc1OCc1ccccc1Cl | 8.09% (inactive) | 
O=C1CCc2nc3ccccc3c(=O)n2N1 | -1.38% (inactive) | 
COc1cccc(C(CNc2ccc(S(=O)(=O)N3CCN(C)CC3)cc2[N+](=O)[O-])N(C)C)c1 (configuration not stated) | 2.89% (inactive) | 
Cc1onc(-c2c(F)cccc2Cl)c1C(=O)NNC(=O)C1CCN(Cc2cccc(F)c2)CC1 | -7.02% (inactive) | 
